Experimental data: ChEMBL document CHEMBL1961873, “Compounds: GSK PKIS; Assays: Nanosyn kinase panel” (2012)

Molecular target: Mitogen-activated protein kinase 3 (Homo sapiens) (UniProt P27361)
Conditions: at 0.1 µM
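Note: each value is a mean inhibition figure.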

Chain of Mitogen-activated protein kinase 3 (Homo sapiens) (P27361 whole entry): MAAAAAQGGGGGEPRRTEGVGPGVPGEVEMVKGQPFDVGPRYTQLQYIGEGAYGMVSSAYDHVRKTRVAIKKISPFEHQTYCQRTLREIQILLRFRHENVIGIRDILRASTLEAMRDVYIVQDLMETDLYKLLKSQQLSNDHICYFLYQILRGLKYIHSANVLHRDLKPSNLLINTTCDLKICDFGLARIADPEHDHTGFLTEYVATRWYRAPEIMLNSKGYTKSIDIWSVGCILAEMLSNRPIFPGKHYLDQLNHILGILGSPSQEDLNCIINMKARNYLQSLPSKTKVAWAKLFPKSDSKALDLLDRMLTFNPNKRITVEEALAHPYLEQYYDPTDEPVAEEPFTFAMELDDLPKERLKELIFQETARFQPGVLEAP

Compound | inhibition
CS(=O)(=O)CCNCc1cc(-c2cc3c(Nc4ccc(OCc5cccc(F)c5)c(Cl)c4)ncnc3s2)cs1 | 4.58%
CCC(=O)Nc1ccc(C)c(-c2ccc(C(=O)NCC3CC3)cc2)c1 | 2.94%
COc1cc(Nc2ncc3c(C)nc(-c4cccc(C(F)(F)F)c4)n3n2)cc(OC)c1OC | 4.86%
Fc1ccc(-c2nc3n(c2-c2ccncc2)CCS3)cc1 | 2.96%
NC(=O)c1cc(-c2ccncc2)cc(-c2ccccc2)c1N | 3.98%
CCc1nccc2c1nc(-c1nonc1N)n2CC | 1.33%
CN(C)c1ccc2c(c1)/C(=C/Nc1ccc(S(N)(=O)=O)cc1)C(=O)N2 | 0.06%
CS(=O)(=O)CCNCc1ccc(-c2ccc3ncnc(Nc4ccc(OCc5ccccc5)c(Br)c4)c3c2)o1 | 5.25%
Cc1nnc(-c2ccc(C)c(-c3ccc(C(=O)NCc4ccc(Cl)cc4)cc3)c2)o1 | 2.96%
Cc1ccc(C(=O)NC2CCC2)cc1-c1ccc(C(=O)NCC2CC2)cc1 | 2.05%
Clc1ccc(CNc2nccc(-c3cnn4ncccc34)n2)cc1 | 3.04%
c1ccc(-c2n[nH]cc2-c2ccnc(-c3ccc(OCCN4CCOCC4)cc3)c2)nc1 | -0.63%
CCS(=O)(=O)c1ccc(OC)c(Nc2ncc(-c3cccc(-c4ccccc4F)c3)o2)c1 | -2.17%
COc1cc2ncn(-c3cc(OCc4cccs4)c(C(N)=O)s3)c2cc1OC | 3.68%
O=C1Nc2ccccc2/C1=C/Nc1ccc(-n2cncn2)cc1 | 93.3%
C/C(Nc1ccc(S(N)(=O)=O)cc1)=C1/C(=O)Nc2ccccc21 | 2.55%
CCc1cccc(CC)c1/C=C/c1cncc(C(=O)NC)c1 | 2.05%

Compound | inhibition
NC(=O)c1cc(-c2ccc(F)cc2)cc(-c2ccncc2)c1N | 3.25%
O=C(NCC1CC1)c1ccc(-c2cccc(C(=O)NC3CC3)c2)cc1 | 1.22%
COc1ccc2ncn(-c3cc(O[C@H](C)c4ccccc4Cl)c(C(N)=O)s3)c2c1 | 4.56%
O=C1Nc2ccc(I)cc2C1=Cc1cc(Br)c(O)c(Br)c1 | 3.73%
Fc1ccc(-c2ncn(CCCN3CCOCC3)c2-c2ccncc2)cc1 | 4.06%
COc1ccc2cc(-c3c(-c4ccncc4)nc(-c4ccc([S+](C)[O-])cc4C)n3C)ccc2c1 (stereo not drawn) | 0.3%
COC(=O)Nc1nc2ccc(Sc3ccc(NC(=O)Nc4cc(C(F)(F)F)ccc4F)cc3)cc2[nH]1 | 1.68%
CN(C)CCCNc1nccc(-c2c(-c3ccc(F)cc3)nn3cc(C(F)(F)F)ccc23)n1 | 2.96%
CCS(=O)(=O)c1ccc(OC)c(Nc2ncc(-c3ccccc3Cl)o2)c1 | 1.66%
Fc1ccc(-c2c(-c3ccncc3)nc3n2CCS3)cc1 | 2.96%
COc1cc2ncn(-c3cc(OCCc4ccccc4)c(C(N)=O)s3)c2cc1OC | 0.38%
Cc1ccc(NC(=O)c2ccoc2)cc1-c1ccc(C(=O)NCC2CC2)cc1 | 2.67%
NS(=O)(=O)c1ccc(N/N=C2\C(=O)Nc3ccc(C(=O)NCCCn4ccnc4)cc32)cc1 | 5.16%
NCc1ccc(-n2c(-c3nonc3N)nc3cnccc32)cc1 | 4.41%
COc1cccc(-n2cnc3c(N/N=C/c4ccncc4)ncnc32)c1 | 0.83%
C[C@@H](Oc1cc(-n2cnc3ccc(OC4CCN(C)CC4)cc32)sc1C(N)=O)c1ccccc1Cl | 3.11%
